Activity calls are given as the source filed them.
How the values were obtained:
[1] = system: Wnt5a (protein binding on small-molecule microarray); test: Wnt5a binders on small-molecule microarray, primary screen, biophysical, 635/667 nm fluorescence (AID 1142); conditions: 635 nm fluorescence, higher = more signal;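 further: fluorescence read at 667 nm with signal to noise per printed feature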
[2] = cell viability in Huh7 cells, primary screen, cytotoxicity control for HCV replication inhibitor project, CellTiter-Glo luminescence, basal, 48 h (AID 1143); conditions: Huh7 HCV replicon, higher = more signal, called active from +8 up or from −8 down;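 further: Huh7 hepatoma cells carrying a hepatitis C replication reporter with no stimulus; test concentration not given here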
[3] = CREB reporter modulators without forskolin, primary screen, cell-based, PC12, CRE-LacZ reporter, unstimulated (AID 1145); conditions: no forskolin, luminescence, 4.5 h, higher = more signal, called active from +8 up or from −8 down
[4] = CREB reporter modulators under forskolin, primary screen, cell-based, PC12, CRE-LacZ reporter, forskolin-stimulated (AID 1146); conditions: luminescence, 4.5 h, higher = more signal, called active from +8 up or from −8 down;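 further: PC12 cells with 6xCRE LacZ reporter stimulated by forskolin 10 µM; beta-galactosidase reporter signal reflecting CREB driven transcription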
[5] = biological target: Streptavidin (Streptomyces avidinii) (UniProt P22629); test: streptavidin binders on small-molecule microarray, primary screen, artefact control for SMM compound annotation, biophysical, 635/667 nm fluorescence (AID 1147); conditions: streptavidin binding, higher = more signal;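 further: signal reflects streptavidin binding to arrayed compounds as a control protein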
Chain of Streptavidin (Streptomyces avidinii) (P22629 whole entry, looked up): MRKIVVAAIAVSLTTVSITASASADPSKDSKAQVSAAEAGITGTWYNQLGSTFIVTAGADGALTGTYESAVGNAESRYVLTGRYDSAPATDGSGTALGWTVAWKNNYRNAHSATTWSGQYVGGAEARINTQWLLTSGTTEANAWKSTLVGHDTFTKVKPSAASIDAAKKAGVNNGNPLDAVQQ

[6] = small-molecule binders of probe aInhba, primary screen, biochemical, small-molecule microarray, 635/667 nm fluorescence (AID 1148); conditions: higher = more signal;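 further: score merges 667nm spot fluorescence with signal-to-noise for antibody binding to printed compounds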
[7] = biological target: Torsin-1A (Homo sapiens) (UniProt O14656); test: torsin A binders from cell lysate, primary screen, small-molecule microarray, wild-type, 635/667 nm (AID 1149); conditions: COS7 hTOR1A-WT lysate, 635 nm fluorescence, higher = more signal
Chain of Torsin-1A (Homo sapiens) (O14656 whole entry, looked up): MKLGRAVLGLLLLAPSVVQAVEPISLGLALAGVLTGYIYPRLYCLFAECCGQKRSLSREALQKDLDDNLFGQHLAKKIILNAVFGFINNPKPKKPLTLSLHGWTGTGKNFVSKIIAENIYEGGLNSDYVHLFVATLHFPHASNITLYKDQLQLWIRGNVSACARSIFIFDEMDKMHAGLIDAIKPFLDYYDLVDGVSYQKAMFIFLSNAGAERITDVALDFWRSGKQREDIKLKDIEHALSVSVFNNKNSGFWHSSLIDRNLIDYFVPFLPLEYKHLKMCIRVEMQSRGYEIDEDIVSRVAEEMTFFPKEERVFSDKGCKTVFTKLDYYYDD

[8] = biological target: Torsin-1A (Homo sapiens) (UniProt O14656); test: small-molecule binders of mutant TOR1A in lysate, primary screen, cell lysate, small-molecule microarray, COS7 lysate, 635/667 nm fluorescence (AID 1150); conditions: COS7 hTOR1A mutant lysate, 635 nm fluorescence, higher = more signal;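 further: score pools 667 nm emission and signal to noise measuring lysate protein binding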
[9] = system: Sonic hedgehog protein (Shh); test: small-molecule binders of Shh protein, primary screen, biochemical, small-molecule microarray, 635/667 nm fluorescence (AID 1151); conditions: small-molecule microarray binding, 635 nm fluorescence; higher = more signal;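 further: Shh protein binding to compounds spotted on small-molecule microarray slides; score combines spot fluorescence intensity with signal-to-noise across triplicate slides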
[10] = E. coli DRC41 culture turbidity changes, primary screen, E. coli filamentation inducer project, strain DRC41, OD650, 48 h (AID 1152);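 further: E. coli MC1000 strain DRC41 lacking acrAB efflux pump and sulA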; conditions: E. coli DRC41 (acrAB sulA), higher = more signal, called active from +8 up or from −8 down
[11] = small-molecule binders of probe aLefty1, primary screen, biochemical, small-molecule microarray, 635/667 nm fluorescence (AID 1153); conditions: higher = more signal;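 further: score merges spot fluorescence with signal-to-noise ratio from the scanned slide images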
[12] = PSAC antagonists in infected red cells, primary screen, cell-based, P. falciparum Indochina, OD700, 1 h (AID 1154); conditions: P. falciparum Indochina infected RBC osmotic lysis, higher = more signal, called active from +8 up or from −8 down
[13] = PSAC antagonists in infected red cells, primary screen, cell-based, P. falciparum Indochina, OD700, 2 h (AID 1155);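 further: lysis reports solute entry through the parasite surface anion channel PSAC; channel blockers reduce lysis of infected cells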; conditions: P. falciparum Indochina infected erythrocytes, osmotic lysis OD700; higher = more signal, called active from +8 up or from −8 down
[14] = osmotic lysis modulators in infected erythrocytes, primary screen, PSAC antagonist project, cell-based, P. falciparum Indochina, OD700, 3 h (AID 1156); conditions: higher = more signal, called active from +8 up or from −8 down
[15] = PSAC antagonists in infected red cells, primary screen, cell-based, P. falciparum Indochina, OD700, 18 h (AID 1157); conditions: P. falciparum Indochina infected erythrocytes, osmotic lysis OD700, 18 h; higher = more signal, called active from +8 up or from −8 down
[16] = modulators of S6 phosphorylation in cells, primary screen, cell-based, A549, cytoblot, luminescence, serum-stimulated (AID 1158); conditions: A549 phospho-S6 cytoblot, 5 h, higher = more signal;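 further: serum-stimulated A549 lung adenocarcinoma cells; signal is phosphorylated S6 detected by cytoblot immunostaining with HRP secondary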
[17] = biological target: NADPH oxidase 2 (Homo sapiens) (UniProt P04839); test: NOX2-dependent H2O2 signal modulators, primary screen, NOX inhibitor project, cell-based, HEK293-NOX2, PMA-stimulated, Amplex Red fluorescence (AID 1159); conditions: 45 min, higher = more signal, called active from +8 up or from −8 down; further: test concentration not given here
Chain of NADPH oxidase 2 (Homo sapiens) (P04839 whole entry, looked up): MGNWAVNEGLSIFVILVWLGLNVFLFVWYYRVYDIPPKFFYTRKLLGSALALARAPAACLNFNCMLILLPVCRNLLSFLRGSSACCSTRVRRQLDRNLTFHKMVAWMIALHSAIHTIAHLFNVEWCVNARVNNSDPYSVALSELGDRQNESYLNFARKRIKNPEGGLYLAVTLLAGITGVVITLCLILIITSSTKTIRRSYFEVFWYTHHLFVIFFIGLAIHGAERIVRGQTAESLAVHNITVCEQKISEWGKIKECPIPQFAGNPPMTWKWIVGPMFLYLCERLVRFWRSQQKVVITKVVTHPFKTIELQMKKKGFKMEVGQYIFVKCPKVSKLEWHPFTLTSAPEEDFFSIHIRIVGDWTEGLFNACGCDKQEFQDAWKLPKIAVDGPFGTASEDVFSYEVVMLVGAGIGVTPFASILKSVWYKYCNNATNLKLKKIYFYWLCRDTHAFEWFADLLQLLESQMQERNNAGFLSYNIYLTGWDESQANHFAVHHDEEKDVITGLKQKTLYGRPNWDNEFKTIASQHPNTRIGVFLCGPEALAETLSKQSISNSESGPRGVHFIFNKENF

[18] = biological target: NADPH oxidase 4 (Homo sapiens) (UniProt Q9NPH5); test: NOX4-dependent H2O2 signal modulators, primary screen, NOX inhibitor project, cell-based, HEK293-NOX4, tetracycline-induced, Amplex Red fluorescence (AID 1160); conditions: 45 min, higher = more signal, called active from +8 up or from −8 down
Chain of NADPH oxidase 4 (Homo sapiens) (Q9NPH5 whole entry, looked up): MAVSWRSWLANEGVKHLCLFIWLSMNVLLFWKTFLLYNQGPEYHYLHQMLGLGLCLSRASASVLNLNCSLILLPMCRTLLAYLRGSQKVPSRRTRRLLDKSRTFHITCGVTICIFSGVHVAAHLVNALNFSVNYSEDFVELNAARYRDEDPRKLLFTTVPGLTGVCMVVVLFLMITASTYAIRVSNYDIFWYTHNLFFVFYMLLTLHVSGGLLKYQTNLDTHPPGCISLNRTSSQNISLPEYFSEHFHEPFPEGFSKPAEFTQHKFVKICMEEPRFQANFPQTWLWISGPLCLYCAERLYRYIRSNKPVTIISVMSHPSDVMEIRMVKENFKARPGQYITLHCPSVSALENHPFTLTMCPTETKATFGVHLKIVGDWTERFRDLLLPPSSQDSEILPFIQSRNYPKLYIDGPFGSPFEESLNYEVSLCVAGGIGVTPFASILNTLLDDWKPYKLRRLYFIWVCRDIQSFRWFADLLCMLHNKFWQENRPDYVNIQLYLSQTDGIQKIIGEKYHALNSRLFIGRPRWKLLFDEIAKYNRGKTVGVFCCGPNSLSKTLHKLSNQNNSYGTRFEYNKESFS

[19] = biological target: NADPH oxidase 5 (Homo sapiens) (UniProt Q96PH1); test: NOX5-dependent H2O2 signal modulators, primary screen, NOX inhibitor project, cell-based, HEK293-NOX5, Amplex Red fluorescence (AID 1161); conditions: HEK293-NOX5, ionomycin, 45 min, higher = more signal
Chain of NADPH oxidase 5 (Homo sapiens) (Q96PH1 whole entry, looked up): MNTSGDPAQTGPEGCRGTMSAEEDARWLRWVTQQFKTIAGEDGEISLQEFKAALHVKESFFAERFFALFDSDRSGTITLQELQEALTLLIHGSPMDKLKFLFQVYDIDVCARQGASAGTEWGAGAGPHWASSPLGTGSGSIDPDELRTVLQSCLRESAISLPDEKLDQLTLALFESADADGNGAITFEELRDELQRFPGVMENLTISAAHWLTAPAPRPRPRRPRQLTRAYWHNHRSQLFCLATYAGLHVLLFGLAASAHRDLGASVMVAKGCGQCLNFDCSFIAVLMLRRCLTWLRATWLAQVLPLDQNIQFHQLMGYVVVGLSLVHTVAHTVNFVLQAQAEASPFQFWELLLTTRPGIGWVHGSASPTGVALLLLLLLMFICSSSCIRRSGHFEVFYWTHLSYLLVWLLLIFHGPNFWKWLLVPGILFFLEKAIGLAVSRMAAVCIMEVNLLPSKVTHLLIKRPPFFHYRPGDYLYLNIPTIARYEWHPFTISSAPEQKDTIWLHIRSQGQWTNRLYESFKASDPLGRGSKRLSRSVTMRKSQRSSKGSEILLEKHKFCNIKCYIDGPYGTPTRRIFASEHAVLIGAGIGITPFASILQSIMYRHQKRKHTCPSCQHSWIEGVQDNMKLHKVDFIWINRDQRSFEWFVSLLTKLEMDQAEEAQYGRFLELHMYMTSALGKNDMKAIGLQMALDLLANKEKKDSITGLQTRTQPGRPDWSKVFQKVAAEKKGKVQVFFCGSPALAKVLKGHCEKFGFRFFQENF

[20] = A549 cell viability effects, profiling panel, calcein-AM fluorescence, 48 h, basal (AID 1162); conditions: higher = more signal; further: test concentration not given here

SMILES	composite z-score [1]	z-score [2]	z-score [3]	z-score [4]	composite z-score [5]	composite z-score [6]	composite z-score [7]	composite z-score [8]	composite z-score [9]	z-score [10]	composite z-score [11]	z-score [12]	z-score [13]	z-score [14]	z-score [15]	z-score [16]	z-score [17]	z-score [18]	z-score [19]	z-score [20]
C[N+](C)(C)CCCC[C@@H]1NC(=O)[C@@H]2C[C@H](C(=O)NCCCCCNC(=O)CS)[C@H](c3ccc(O)cc3)N2C1=O	0.684	-0.244 (inactive)	-0.398 (inactive)	-0.757 (inactive)	-0.101	-0.128	0.348	0.305	1.42	1.18 (inactive)	-0.0536	0.453 (inactive)	-1.65 (inactive)	-4.23 (inactive)	-2.4 (inactive)	1.4	0.621 (inactive)	0.774 (inactive)	2.12	-0.215
COc1ccc(C(=O)Nc2cccc(CN3C(=O)[C@@]4(O[C@@H](CCO)[C@H]([Si](C)(C)c5ccc(OC)cc5)[C@H]4C)c4ccccc43)c2)cc1	0.143	-8.03 (active)	4.03 (inactive)	-2.29 (inactive)	0.182	-0.0523	0.317	0.478	0.626	0.677 (inactive)	-0.0082	9.1 (active)	1.27 (inactive)	-0.984 (inactive)	-0.11 (inactive)	0.487	-6.67 (inactive)	-2.83 (inactive)	-2.96	-3.95
C=C(C1=CCN(S(=O)(=O)c2ccc(C)cc2)C1)[C@@H](OC(C)=O)[C@@H]1CCCN1S(=O)(=O)c1ccccc1[N+](=O)[O-]	0.0375	-4.37 (inactive)	2.02 (inactive)	-1.11 (inactive)	-1.05	-0.128	-0.499	-0.406	0.706	2.47 (inactive)	-0.109	26.3 (active)	17 (active)	0.77 (inactive)	0.623 (inactive)	0.993	0.0272 (inactive)	-1.36 (inactive)	0.69	-0.498
C=CC[C@@H](OC(=O)Nc1ccc(SC)cc1)c1ccc(OCCO)cc1	-0.248	-0.89 (inactive)	14.4 (active)	-0.595 (inactive)	-0.761	-0.202	1.76	0.972	0.43	-0.0217 (inactive)	0.197	27.1 (active)	18.6 (active)	0.616 (inactive)	-0.016 (inactive)	-0.506	-2.02 (inactive)	-0.346 (inactive)	-2.26	1.13
CN(C)CCCC[C@@H]1NC(=O)[C@@H]2C[C@H](C(=O)NCCCCCNC(=O)CS)[C@H](c3cccc(OCCO)c3)N2C1=O	0.21	-5.23 (inactive)	-0.39 (inactive)	-1.49 (inactive)	0.07	0.0869	0.672	0.408	2.01	1.97 (inactive)	0.2	2.86 (inactive)	0.159 (inactive)	-2.96 (inactive)	-0.778 (inactive)	2.45	-0.143 (inactive)	0.366 (inactive)	2.19	-0.459
COC(=O)[C@@]1(CCC(=O)OC(C)(C)C)COC(c2ccc(OCCCO)cc2)=N1	-0.328	-0.243 (inactive)	0.694 (inactive)	-1.14 (inactive)	-1.44	-0.109	-1.3	-0.742	-1.03	1.06 (inactive)	0.0721	21 (active)	3.26 (inactive)	0.0081 (inactive)	0.613 (inactive)	0.21	-0.0972 (inactive)	0.562 (inactive)	-2.25	0.196
C=C(COC)C(=O)CC[C@@H](OC(=O)c1ccccc1-c1ccccc1C(=O)O)c1cccc(OCCO)c1	0.0174	0.483 (inactive)	2.37 (inactive)	0.0416 (inactive)	-0.52	-0.128	0.785	0.455	0.404	0.908 (inactive)	-0.144	8.07 (active)	1.28 (inactive)	1.28 (inactive)	0.236 (inactive)	-0.178	3.24 (inactive)	1.34 (inactive)	-0.986	0.467
C=CCC(OC(C)=O)[C@@H]1[C@@H](N(Cc2cccc3ccccc23)C(=O)Cc2ccc(OC)cc2)c2cc(OCCCO)ccc2N1C(=O)Cc1ccc(OC)cc1 (stereo not given in full)	-0.143	-0.627 (inactive)	1.78 (inactive)	-1.2 (inactive)	0.131	-0.0986	0.271	-0.482	0.0188	2.17 (inactive)	0.051	1.62 (inactive)	0.317 (inactive)	0.119 (inactive)	0.506 (inactive)	0.623	0.459 (inactive)	-0.451 (inactive)	2.4	1.25
C=C(COC)/C(=C/C[C@H](OC(C)=O)c1cccc(OCCO)c1)c1cc(C(=O)OC)ccc1OC	0.44	-8.11 (active)	11.5 (active)	-0.4 (inactive)	-0.356	-0.018	1.34	1.22	1.72	1.59 (inactive)	-0.101	10.1 (active)	1.78 (inactive)	-2.63 (inactive)	-0.0354 (inactive)	1.44	-1.94 (inactive)	0.00567 (inactive)	-3.06	-0.344

Reference: PubChem BioAssay
